Results on 92 compounds are retold here after paper PMC4336329 (PLoS ONE, 2015).

About 14,000 (4.5%) of roughly 310,000 compounds showed an effect of 50% or more. Effects have a minus sign here. The full list was thinned out, with strong results kept by preference.
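Also: peak tail current of the secondary pulse compared with the same well before compound.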

For this assay, the target named is human ether-à-go-go-related gene (hERG) potassium channel (human, UniProt Q12809). In words: primary screen, population patch clamp on CHO cells stably expressing hERG; higher = less effect of the substance.
Sequence of human ether-à-go-go-related gene (hERG) potassium channel (Q12809 whole entry, looked up): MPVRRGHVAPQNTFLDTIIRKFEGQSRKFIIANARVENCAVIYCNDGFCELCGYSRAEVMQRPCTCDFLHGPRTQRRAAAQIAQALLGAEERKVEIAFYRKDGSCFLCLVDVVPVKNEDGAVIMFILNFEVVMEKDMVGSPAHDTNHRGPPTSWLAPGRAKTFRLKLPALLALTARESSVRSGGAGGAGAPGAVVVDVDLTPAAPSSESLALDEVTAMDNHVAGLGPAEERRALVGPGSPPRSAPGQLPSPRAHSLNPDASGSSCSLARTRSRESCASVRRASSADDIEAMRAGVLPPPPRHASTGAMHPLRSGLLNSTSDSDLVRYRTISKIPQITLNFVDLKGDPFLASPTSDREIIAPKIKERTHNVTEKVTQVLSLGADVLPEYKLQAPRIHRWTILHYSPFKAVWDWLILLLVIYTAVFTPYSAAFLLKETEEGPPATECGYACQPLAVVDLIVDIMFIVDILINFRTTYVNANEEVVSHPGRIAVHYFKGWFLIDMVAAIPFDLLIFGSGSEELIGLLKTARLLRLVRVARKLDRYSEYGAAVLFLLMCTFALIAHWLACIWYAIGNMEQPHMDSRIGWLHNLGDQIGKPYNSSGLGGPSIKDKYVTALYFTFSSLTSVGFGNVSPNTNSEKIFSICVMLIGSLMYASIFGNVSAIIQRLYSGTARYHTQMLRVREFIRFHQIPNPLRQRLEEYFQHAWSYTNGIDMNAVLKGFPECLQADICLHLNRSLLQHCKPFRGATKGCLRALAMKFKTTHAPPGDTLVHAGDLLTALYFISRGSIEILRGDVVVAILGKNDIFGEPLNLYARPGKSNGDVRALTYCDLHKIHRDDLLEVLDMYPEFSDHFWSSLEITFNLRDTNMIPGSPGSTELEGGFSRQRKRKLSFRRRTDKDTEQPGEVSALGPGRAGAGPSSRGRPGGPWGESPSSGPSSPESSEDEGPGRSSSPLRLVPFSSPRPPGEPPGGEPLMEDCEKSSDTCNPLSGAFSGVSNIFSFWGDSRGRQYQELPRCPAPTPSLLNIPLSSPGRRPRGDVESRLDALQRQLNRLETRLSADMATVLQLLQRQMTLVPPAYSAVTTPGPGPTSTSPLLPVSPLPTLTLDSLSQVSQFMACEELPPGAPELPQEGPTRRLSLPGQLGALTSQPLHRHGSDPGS
As for `COCCn1cc(C(=O)c2ccccc2OCC(=O)Nc2cc(C)on2)cc(C#N)c1=O`, the “hERG current change (%, negative = inhibition) at 10uM” value is on record as 10.3%.
The figure for `COc1ccc(C(CNC(=O)c2cc3ccccc3o2)N2CCCC2)cc1` (centres unmarked) is -38.6%; for `O=C(NCC(=O)N1CCN(c2ccccc2F)CC1)c1ccc(Br)o1` it is -39.1%; for `Cc1c(CN2CCCC(CO)(Cc3cccc(Cl)c3)C2)cnn1C` (centres unmarked) it is -11.2%.
The result for `CSc1nc(C)cc(-n2ccc(=O)[nH]c2=O)n1` reads -3.54%; that for `Cn1c(SCC(=O)NNC(=O)c2ccc(Br)cc2)nnc1-c1cccnc1`, 25.6%.
The result for `Cc1cc(C)n2nc(CC(=O)NCc3ccc(F)cc3)nc2n1` reads -0.0725%.
As for `CN(C)c1ccc(CNCC2CCCO2)cc1.Cl` (centres unmarked), the “hERG current change (%, negative = inhibition) at 10uM” value stood at 10.5%.
The result for `O=C1CC(=Nc2ccccc2)NN1c1ccccc1` reads 23.1%; that for `Brc1ccc(CNc2nc3ccccc3n2CCN2CCCCC2)cc1`, -62.7%; that for `Cc1ccccc1CSc1nccn1-c1ccccc1`, -8.94%.
The figure for `O=C(CC(c1ccccc1)c1ccccc1)N1CCN(c2ccccn2)CC1` is -53.4%; for `CC(=O)c1sc(NC(=O)CCOc2ccccc2)nc1C` it is 5.9%; for `O=C(CSc1ccc(-c2cccs2)nn1)NCc1ccccc1Cl` it is -28.7%.
The result for `Cc1nc(N2CCN(C(=O)c3ccco3)CC2)c2oc3ccccc3c2n1.Cl` reads -54.8%; that for `COCc1ccc(C(=O)N2CCC(CCC(=O)Nc3cccc(C)c3)CC2)s1`, -15.1%; that for `O=[N+]([O-])c1ccc(CS(=O)(=O)c2ccc(Cl)cc2)cc1`, -9.81%.
`OCCNc1c2c(nc3ccccc13)CCCC2`: the “hERG current change (%, negative = inhibition) at 10uM” value is recorded as -39%.
Take `O=c1cc(-c2ccncc2)oc2c1ccc1ccccc12`: the “hERG current change (%, negative = inhibition) at 10uM” value is recorded as -4.57%.
`CC1(C)OCC(COC(=O)Nc2cccnc2)([N+](=O)[O-])CO1`: the “hERG current change (%, negative = inhibition) at 10uM” value is reported as 23.8%.
The figure for `O=C(COc1ccccc1Cl)NNC(=O)c1ccc(-n2cncn2)c([N+](=O)[O-])c1` is 10.9%; for `COC(=O)c1ccc(NC(=O)CSc2nnc(C3CC3)n2C)cc1` it is -4.59%.
The result for `Cc1cc(C)c(CN2CCC(n3nccc3NC(=O)C3CCOC3)CC2)cc1C` (centres unmarked) reads -19%; that for `CCCNC(=O)CS(=O)(=O)Cc1nc(-c2ccccc2C)oc1C`, 3.88%.
The result for `O=C(NCCc1cn2ccccc2n1)c1cc(COc2c(F)cccc2F)on1` reads -64.9%.
Regarding `O=C(Nc1ccc(C(=O)NCCCN2CCN(c3ccccc3)CC2)cc1)C1=CSCCO1`, the “hERG current change (%, negative = inhibition) at 10uM” value was found to be -38.2%.
The result for `CCOc1cc(/C=C2\C(=O)N(c3nc(-c4ccc(Br)cc4)cs3)N=C2c2ccccc2)ccc1O` reads 4.44%; that for `COc1ccc(S(=O)(=O)N2CCN(Cc3ccccc3)CC2)cc1`, -19.5%; that for `CCN(CC)C(=O)CSc1nnc([C@H](CCSC)NC(=O)OC(C)(C)C)o1`, -8.26%.
The figure for `CN1CCN(c2nc(N3CCN(CCO)CC3)nc3ccccc23)CC1.Cl` is 7.33%.
The figure for `Cc1nc2cc(NC(=O)CS(=O)(=O)c3ccccc3)ccc2s1` is -23.8%; for `CC(=O)c1ccc(N2CCN(C(=O)c3cccs3)CC2)c(F)c1` it is -28.3%.
As for `O=C(c1ccc(N2CCN(C3CC(=O)N(c4ccc(F)cc4)C3=O)CC2)cc1)c1cccnc1` (centres unmarked), the “hERG current change (%, negative = inhibition) at 10uM” value was -50.6%.
In the case of `CN(C)C1=NCCN1CCc1ccc(F)cc1`, the “hERG current change (%, negative = inhibition) at 10uM” value was -9.03%.
On to `O=C(CN(Cc1ccccc1)S(=O)(=O)c1ccc(Br)cc1)NCC1CCCO1` (centres unmarked), for which the “hERG current change (%, negative = inhibition) at 10uM” value was -77.2%.
The result for `CC(C)(CNC(=O)c1cccc(NS(=O)(=O)c2ccc(Br)cc2)c1)N1CCOCC1` reads -33.7%; that for `c1ccc(CSc2nnc3ccc(-c4cccs4)nn23)nc1`, 3.64%.
The figure for `CC12CCC(C(N)=O)(c3nc4ccccc4nc31)C2(C)C` (centres unmarked) is -4.08%; for `O=C(c1cc(COc2ccc(F)c(F)c2)on1)N1CCOCC1` it is 5.02%; for `O=c1c2ccccc2c2ccccc2c(=O)n1CC1CCCO1` (centres unmarked) it is -14.4%.
Turning to `COc1ccc(/C=C/C(=O)Nc2ccccc2C(=O)O)cc1`, the “hERG current change (%, negative = inhibition) at 10uM” value was 7.91%.
The figure for `COc1cc(CN2CCCC(N3CCN(c4ccccc4C)CC3)C2)ccc1O` (centres unmarked) is -27%; for `Cc1ccc(-n2cnc3c(sc4nccc(N(C)C)c43)c2=O)cc1` it is -16.4%.
The figure for `CCCCCCCC(=O)N1c2ccccc2NC(=O)C1CC(=O)Nc1ccc(C(=O)O)cc1` (centres unmarked) is 13.6%.
The figure for `Br.CCCn1c(=N)n(CC(=O)O)c2ccccc21` is -5.8%.
Take `Cc1ccc(S(=O)(=O)N2CCN(Cc3ccccc3)CC2)cc1`: the “hERG current change (%, negative = inhibition) at 10uM” value is -9.58%.
The result for `O=c1[nH]c(Nc2ccccc2Cl)cc2ccccc12` reads 10.9%; that for `CCOC(=O)C1(CCc2ccccc2)CCN(Cc2csc(C(C)=O)c2)CC1`, -74.8%; that for `O=C(c1ccc(S(=O)(=O)Nc2ccc(F)cc2)cc1)N1CCN(C(=O)c2ccco2)CC1`, -29.4%.
The result for `CN(c1ccccc1)S(=O)(=O)c1cccc(NC(=O)Cc2ccc(Cl)cc2)c1` reads 9.43%; that for `COc1cccc(-c2nn(Cc3ccccc3)cc2CO)c1`, 8.47%; that for `CC(C)C(=O)Nc1sc2c(c1C(N)=O)CCN(Cc1ccccc1)C2.Cl`, -108%.
As for `CCCN(CCC)CCCNC(=O)c1cn(C)c2ccc(S(=O)(=O)N(C)C3CCCCC3)cc2c1=O`, the “hERG current change (%, negative = inhibition) at 10uM” value is reported as -73.7%.
The figure for `O=C(c1cccc([N+](=O)[O-])c1)N1CCOCC1` is 11.7%; for `O=C(NCC1CC1)c1cc(-c2ccccc2)nn1CC1CC(c2cccc([N+](=O)[O-])c2)=NO1` (centres unmarked) it is -60.8%; for `N=c1c(C(=O)NCc2ccccc2)cc2c(=O)n3ccccc3nc2n1CCCN1CCOCC1` it is -78.6%.
As for `COc1cc(OC)c2c(-c3ccccc3)cc(=O)oc2c1C(CCN1CCCC(C)C1)c1ccc(N(C)C)cc1` (centres unmarked), the “hERG current change (%, negative = inhibition) at 10uM” value is reported as -30%.
On to `O=C(NCCN1CCOCC1)c1ccc(Cl)c(S(=O)(=O)N2CCOCC2)c1`, for which the “hERG current change (%, negative = inhibition) at 10uM” value turned out to be 13.1%.
The result for `O=C(Cc1cccs1)Nc1cc(S(=O)(=O)N2CCCCC2)ccc1Cl` reads -0.378%; that for `O=C(c1sc2cccc(Cl)c2c1Cl)N1CCN(CCc2ccccn2)CC1`, -28.9%; that for `O=C(Nc1ccc(F)cc1F)c1ccc2c(c1)OCCO2`, 15.4%.
The result for `CC(NC(=O)c1ccc([N+](=O)[O-])cc1[N+](=O)[O-])c1ccc(-c2ccccc2)cc1` (centres unmarked) reads -1.64%; that for `O=C(CCNc1ccc(Cc2ccncc2)cc1)c1cccc([N+](=O)[O-])c1`, 11%.
The result for `CCOC(=O)c1c(C)[nH]c(C(=O)Nc2ccc(C)c(Cl)c2)c1C` reads 10.8%.
With `O=C(CCCNC(=O)/C(=C/c1ccccc1F)NC(=O)c1ccccc1)OCc1ccccc1`, the “hERG current change (%, negative = inhibition) at 10uM” value is reported as -5.02%.
In the case of `COc1ccc(/C=C/C(=O)NCC(=O)N/N=C/c2cccnc2)cc1`, the “hERG current change (%, negative = inhibition) at 10uM” value was -14.9%.
The figure for `COc1ccc(OC)c(NS(=O)(=O)c2ccc3c(c2)n(C)c(=O)n3C)c1` is -5.85%; for `O=C1NC(=O)C(=Cc2ccc(N3CCOCC3)cc2)C(=O)N1` it is 12.9%; for `CC(C)C[C@@H](N)c1nnc(SCC(=O)c2ccc(Cl)cc2)o1.Cl` it is -37.1%.
The result for `O=C(c1sc2ccccc2c1Cl)N1CCN(c2ccccn2)CC1` reads -68.7%; that for `COc1ccc(-c2noc(CCC(=O)NCCCN3CCC(Cc4ccccc4)CC3)n2)cc1`, -80.7%.
The result for `Fc1ccc(-n2cc(-c3ccccc3)[n+]3c2SCC3)cc1.[Br-]` reads -22.7%; that for `Cc1cc(C(=O)CS(=O)(=O)c2ccc(Cl)cc2)cc(C)c1O`, 16.6%.
As for `C=CCn1c(O)c(C(C)=NC2CC2)c(=O)[nH]c1=O`, the “hERG current change (%, negative = inhibition) at 10uM” value is on record as 9.27%.
Take `CN1CCN(CCNC(=O)Nc2ccc([N+](=O)[O-])cc2)CC1`: the “hERG current change (%, negative = inhibition) at 10uM” value is recorded as -25.7%.
The result for `O=C(O)CSc1cc(C(F)(F)F)nc(-c2ccccn2)n1` reads 5.55%.
The result for `CC1CCOC2(O1)C(=O)Nc1ccccc12` (centres unmarked) reads 16.1%; that for `FC(F)Oc1ccc(-n2cc(-c3ccc(Cl)cc3)[n+]3c2CCCCC3)cc1.[Br-]`, -78.3%; that for `O=c1c2cc(NC(=S)NCCCN3CCC(Cc4ccccc4)CC3)ccc2nc2n1CCCCC2`, -82.1%.
The result for `O=C(CN1CCN(C(=O)c2ccco2)CC1)Nc1cccc([N+](=O)[O-])c1` reads -49.1%.
As to `O=C(NC(=O)c1ccccc1)NC1(C(F)(F)F)OCCO1`, the “hERG current change (%, negative = inhibition) at 10uM” value is 2.65%.
For the compound `CCCCCCCCNC(=O)c1cccnc1SCC(=O)Nc1ccccc1OC`, the “hERG current change (%, negative = inhibition) at 10uM” value was 2.4%.
The result for `CCOC(=O)c1[nH]c2ccc(OC)cc2c1NC(=O)CCN1CCC(C)CC1` reads -22.8%; that for `O=C(/C=C/c1ccc(Cl)cc1)N1CCOCC1`, 9.65%.
Consider `Clc1ccc(Cn2c(-c3cccnc3Cl)nc3ccccc32)c(Cl)c1`, for which the “hERG current change (%, negative = inhibition) at 10uM” value was -22.1%.
For the compound `CCCCN(CC)C(=O)Cc1c(C(=O)O)[nH]c2ccc(Cl)cc12`, the “hERG current change (%, negative = inhibition) at 10uM” value is listed as 12.4%.
On to `COc1ccc(N(C(=O)c2ccncc2)S(=O)(=O)c2ccc(Cl)cc2)cc1`, for which the “hERG current change (%, negative = inhibition) at 10uM” value is given as -26.4%.
The result for `CCn1c(CNC(=O)c2ccco2)nnc1SCC(=O)Nc1cc(C)c(C)cc1Br` reads -16.6%; that for `CCOc1ccccc1NC(=O)N1CCC(n2nnc3cc(C)ccc32)CC1`, -53.9%.
The figure for `CN(C)CCCN1C(=O)CSC1c1ccc([N+](=O)[O-])cc1.Cl` (centres unmarked) is -46%; for `CC(Oc1cccc(Cl)c1)C(=O)Nc1ccncc1` (centres unmarked) it is 3.81%; for `Cc1cc(Cl)c(OCCCNC2CCCC2)c(Br)c1.O=C(O)C(=O)O` it is -56.9%.
